Measurements from PubChem BioAssay (NCI).
The panel holds about 83,000 compounds, 20% with a hit somewhere; the sample as a whole holds those more often.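 Compound tested at a single concentration for 48 hours in 96-well plates; a percent growth value below 10 was scored as active.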 Active and inactive are the calls of the source.

What was measured:
Assay in all cases: NCI-60 one-dose screen, 48 h (100 = growth as untreated, 0 = no growth, -100 = all killed)
Details in all cases: 10 µM unless noted
SK-MEL-2 melanoma = test system: SK-MEL-2 melanoma
EKVX NSCLC = test system: EKVX NSCLC
SN12C renal = test system: SN12C renal
UO-31 renal = test system: UO-31 renal
TK-10 renal = test system: TK-10 renal
ACHN renal = test system: ACHN renal
CAKI-1 renal = test system: CAKI-1 renal
A498 renal = test system: A498 renal
CCRF-CEM leukemia = test system: CCRF-CEM leukemia
MOLT-4 leukemia = test system: MOLT-4 leukemia

Measured: growth

CCOc1ccc(NC(=O)CSc2oc(-c3ccccc3)nc2S(=O)(=O)c2ccc(C)cc2)cc1
inactive: SK-MEL-2 melanoma 96.6% | EKVX NSCLC 75.1% | SN12C renal 85.2% | UO-31 renal 103% | TK-10 renal 82.4% | ACHN renal 58.9% | CAKI-1 renal 83.9% | A498 renal 86.2% | CCRF-CEM leukemia 84.8% | MOLT-4 leukemia 66.1%

COC1=CC(c2ccc[nH]2)=N/C1=C\c1[nH]c(C)c(CC(=O)OCc2ccccc2)c1CCC(=O)OCc1ccccc1
active: SK-MEL-2 melanoma -61.3% | EKVX NSCLC 4% | SN12C renal -15.6% | UO-31 renal -89.3% | TK-10 renal -21.5% | ACHN renal -30.6% | CAKI-1 renal -15.9% | A498 renal -54.1% | CCRF-CEM leukemia -0.154% | MOLT-4 leukemia -10.6%

NC(Cc1ccc(O)c([N+](=O)[O-])c1)C(=O)O (stereo not given)
inactive: SK-MEL-2 melanoma 109% | EKVX NSCLC 111% | SN12C renal 95.7% | UO-31 renal 88.2% | TK-10 renal 94.4% | ACHN renal 99.2% | CAKI-1 renal 93.9% | A498 renal 105% | CCRF-CEM leukemia 88.7% | MOLT-4 leukemia 96%

CCc1ncnc2c1ccn2C(C)c1ccc(OC)c(F)c1 (stereo not given)
inactive: SK-MEL-2 melanoma 34.3% | EKVX NSCLC 51.9% | SN12C renal 67% | UO-31 renal 60.1% | TK-10 renal 58.8% | ACHN renal 75.4% | CAKI-1 renal 40.5% | A498 renal 46.3% | CCRF-CEM leukemia 42.4% | MOLT-4 leukemia 32.7%

Cc1[nH]c(C(=O)Nc2ccccc2OC2CCNCC2)c(Cl)c1Cl
active: SN12C renal -53.2% | UO-31 renal -75.8% | TK-10 renal -3.07% | ACHN renal -19.2% | CAKI-1 renal 1.32% | CCRF-CEM leukemia 1.15% | MOLT-4 leukemia 4.46%
inactive: SK-MEL-2 melanoma 24.2% | EKVX NSCLC 43% | A498 renal 67.6%

O=S(=O)(NCCCNc1nccc(-c2c(-c3ccc(F)c(O)c3)nc3occn23)n1)c1ccc(Cl)cc1
inactive: SK-MEL-2 melanoma 25.6% | EKVX NSCLC 65.6% | SN12C renal 59.5% | UO-31 renal 36.4% | TK-10 renal 103% | ACHN renal 56.3% | CAKI-1 renal 41.7% | A498 renal 84.9% | CCRF-CEM leukemia 47.9% | MOLT-4 leukemia 48.9%

CN(C)S(=O)(=O)c1cccc(C(=O)Nc2nc(-c3ccc(F)c(F)c3)cs2)c1
inactive: SK-MEL-2 melanoma 32.2% | EKVX NSCLC 48.7% | SN12C renal 62.9% | UO-31 renal 38.7% | TK-10 renal 81.2% | ACHN renal 63.4% | CAKI-1 renal 97.1% | A498 renal 46.3% | CCRF-CEM leukemia 39.6% | MOLT-4 leukemia 28.2%

CCC(C)(C)C(=O)O[C@H]1C[C@@H](C)C=C2C=C[C@H](C)[C@H](CC[C@@H]3CC(SCCN)CC(=O)O3)[C@H]21 (stereo not given in full)
inactive: SK-MEL-2 melanoma 91.1% | EKVX NSCLC 105% | SN12C renal 77% | UO-31 renal 68.6% | TK-10 renal 92.1% | ACHN renal 95.8% | CAKI-1 renal 83.9% | A498 renal 90.3% | CCRF-CEM leukemia 12.1% | MOLT-4 leukemia 77.7%

COc1ccc(\C=N/N=C(N)/C(N)=N\N=C/c2ccc(OC)cc2)cc1
active: CCRF-CEM leukemia -48.3%
inactive: SK-MEL-2 melanoma 95.5% | EKVX NSCLC 95.6% | SN12C renal 111% | UO-31 renal 89.1% | TK-10 renal 101% | ACHN renal 100% | CAKI-1 renal 89.8% | A498 renal 96.3% | MOLT-4 leukemia 109%

O=C(Cn1cc(CSc2nc3ccccc3o2)nn1)Nc1ccc(F)cc1F
inactive: SK-MEL-2 melanoma 114% | EKVX NSCLC 119% | SN12C renal 96.4% | UO-31 renal 103% | TK-10 renal 117% | ACHN renal 93.9% | CAKI-1 renal 105% | A498 renal 112% | CCRF-CEM leukemia 113% | MOLT-4 leukemia 120%

CCN1C(=S)N(c2ccccc2)C2C1NN=c1s/c(=C3\C(=O)N(C(C)C)c4ccccc43)c(=O)n12 (stereo not given)
inactive: SK-MEL-2 melanoma 107% | EKVX NSCLC 101% | SN12C renal 55.1% | UO-31 renal 80.5% | TK-10 renal 86.6% | ACHN renal 80% | CAKI-1 renal 76.2% | A498 renal 97.5% | CCRF-CEM leukemia 93.1% | MOLT-4 leukemia 91.1%

O=C(Nc1ccccc1O)c1ccc(CNC(=O)c2sccc2Nc2ccnc(C(F)(F)F)c2)cc1
active: SK-MEL-2 melanoma 0.0247% | TK-10 renal 4.53% | A498 renal 6.31%
inactive: EKVX NSCLC 59.2% | SN12C renal 57.8% | UO-31 renal 27.2% | ACHN renal 49.3% | CAKI-1 renal 35.2% | CCRF-CEM leukemia 10.8% | MOLT-4 leukemia 12.1%

O=C(/C=C/c1cccc(Cl)c1)c1cccc(OCCCOc2cccc(C(=O)/C=C/c3cccc(Cl)c3)c2)c1
inactive: SK-MEL-2 melanoma 116% | EKVX NSCLC 99% | SN12C renal 96.4% | UO-31 renal 66.8% | TK-10 renal 125% | ACHN renal 97.3% | CAKI-1 renal 70.4% | A498 renal 102% | CCRF-CEM leukemia 98.1% | MOLT-4 leukemia 96.9%

O=C1/C(=C/c2cccc(F)c2)CN(C(=O)C(Cl)Cl)C/C1=C\c1cccc(F)c1
active: SK-MEL-2 melanoma -38.1% | EKVX NSCLC -7.73% | SN12C renal -90.3% | UO-31 renal -85.5% | TK-10 renal -78.8% | ACHN renal -97.7% | CAKI-1 renal -75.6% | A498 renal -80.1% | CCRF-CEM leukemia 0.153% | MOLT-4 leukemia -23.3%

CCNCCNc1cc(C2CCCCC2)c(C#N)c2nc3ccccc3n12
active: UO-31 renal -41% | ACHN renal -52.2% | A498 renal -25.1% | CCRF-CEM leukemia -28.6% | MOLT-4 leukemia -7.01%
inactive: SK-MEL-2 melanoma 23.2% | EKVX NSCLC 36% | SN12C renal 12.8% | TK-10 renal 27.2% | CAKI-1 renal 25.1%

C=C1C(=O)O[C@H]2[C@H]1CC/C(COC(=O)NCc1ccc(Cn3c(=O)sn(CCCCC)c3=O)cc1)=C\CC[C@@]1(C)O[C@@H]21
inactive: SK-MEL-2 melanoma 76.3% | EKVX NSCLC 84.3% | SN12C renal 22.8% | ACHN renal 26.5% | CAKI-1 renal 36.4% | A498 renal 84.9%
active: UO-31 renal 6.58% | TK-10 renal 2.53% | CCRF-CEM leukemia -22% | MOLT-4 leukemia -15%

CC(=O)N1N=C(c2ccc(Nc3nc(Nc4ccccc4)nc(Nc4ccccc4)n3)cc2)CC1c1cccc([N+](=O)[O-])c1 (stereo not given)
inactive: SK-MEL-2 melanoma 60.6% | EKVX NSCLC 77.3% | SN12C renal 96.3% | UO-31 renal 63.9% | TK-10 renal 127% | ACHN renal 94.2% | CAKI-1 renal 91.7% | A498 renal 94.5% | CCRF-CEM leukemia 94.3% | MOLT-4 leukemia 84.5%

O=c1scc(-c2ccc(C(F)(F)F)cc2)s1
inactive: SK-MEL-2 melanoma 77.8% | EKVX NSCLC 78.8% | SN12C renal 96.7% | UO-31 renal 89.4% | TK-10 renal 82.8% | ACHN renal 99.8% | CAKI-1 renal 73% | A498 renal 77.5% | CCRF-CEM leukemia 88.5% | MOLT-4 leukemia 94.5%

CCN(CC)CCn1c2ccc(OC)cc2c2sc3cc(OC)ccc3c(=O)c21
inactive: SK-MEL-2 melanoma 63.5% | EKVX NSCLC 41.3% | SN12C renal 24.6% | TK-10 renal 49.2% | CAKI-1 renal 48.3% | A498 renal 15.6% | CCRF-CEM leukemia 15%
active: UO-31 renal 8.29% | ACHN renal -38.8% | MOLT-4 leukemia 3.81%

Fc1cnccc1C1CC(c2ccc(N3CCNCC3)cc2)=NN1 (stereo not given)
inactive: SK-MEL-2 melanoma 92.7% | EKVX NSCLC 91% | SN12C renal 89.6% | UO-31 renal 77.2% | TK-10 renal 123% | ACHN renal 99.9% | CAKI-1 renal 80.6% | A498 renal 97.2% | CCRF-CEM leukemia 80.8% | MOLT-4 leukemia 74.2%

O=C1Nc2ccccc2/C1=C/c1cccn1CCCCn1c2ccccc2c(=O)c2ccccc21
inactive: SK-MEL-2 melanoma 84% | EKVX NSCLC 86.1% | SN12C renal 97.9% | UO-31 renal 49.7% | TK-10 renal 104% | ACHN renal 76.3% | CAKI-1 renal 69.5% | A498 renal 109% | CCRF-CEM leukemia 52.8% | MOLT-4 leukemia 47.7%

Cc1ccc(Nn2c(SCC(=O)Nc3nc(-c4ccccc4)cs3)nc(C)c2C)cc1
inactive: SK-MEL-2 melanoma 81.4% | EKVX NSCLC 49.7% | SN12C renal 64.3% | UO-31 renal 51.6% | TK-10 renal 72.7% | ACHN renal 60.9% | CAKI-1 renal 53.6% | A498 renal 92.5% | CCRF-CEM leukemia 57.7% | MOLT-4 leukemia 54.7%

CN1C(=O)/C(=C\c2c(Cl)cccc2Cl)c2ccccc21
inactive: SK-MEL-2 melanoma 97.7% | EKVX NSCLC 87.6% | SN12C renal 94.8% | UO-31 renal 75.4% | TK-10 renal 89.4% | ACHN renal 97.2% | CAKI-1 renal 68.3% | A498 renal 55.4% | CCRF-CEM leukemia 89.5% | MOLT-4 leukemia 79.4%

COC1=CC(c2ccc[nH]2)=N/C1=C\c1[nH]c(C)c(C)c1CCC(=O)OCc1ccccc1
active: SK-MEL-2 melanoma -28.9% | EKVX NSCLC -22.1% | SN12C renal -30% | UO-31 renal -77.1% | TK-10 renal -0.0887% | ACHN renal -39.5% | CAKI-1 renal -23.5% | A498 renal -19.8% | CCRF-CEM leukemia 0.65% | MOLT-4 leukemia -23.7%

CCN(CC)c1ccc(\C=N/N=C(N)/C(N)=N\N=C/c2ccc(N(CC)CC)cc2)cc1
inactive: SK-MEL-2 melanoma 97.7% | EKVX NSCLC 104% | SN12C renal 105% | UO-31 renal 82.9% | TK-10 renal 113% | ACHN renal 96.4% | CAKI-1 renal 88.9% | A498 renal 102% | CCRF-CEM leukemia 89% | MOLT-4 leukemia 95.8%

COCCNC(=O)Nc1ccc2nc(-c3cccs3)c(-c3cccs3)nc2c1
inactive: SK-MEL-2 melanoma 101% | EKVX NSCLC 87.9% | SN12C renal 94.7% | UO-31 renal 74.4% | TK-10 renal 104% | ACHN renal 89.3% | CAKI-1 renal 89.8% | A498 renal 33.7% | CCRF-CEM leukemia 96.8% | MOLT-4 leukemia 85.9%

C#CCOC(=O)/C=C/c1cn(-c2ccccc2)nc1-c1ccc(OC)cc1
inactive: SK-MEL-2 melanoma 90.4% | EKVX NSCLC 93.4% | SN12C renal 77.3% | UO-31 renal 54% | TK-10 renal 91.6% | ACHN renal 77% | CAKI-1 renal 67.6% | A498 renal 81.7% | CCRF-CEM leukemia 97.5% | MOLT-4 leukemia 75.8%
